An excerpt weighted towards active compounds, which were near 10% of everything screened.
ELG1 DNA repair: blocks ELG1-dependent DNA repair in HEK293T cells. HEK293T ELG1-luciferase reporter, luminescence, 16 h; DNA damage induced by 5-fluorouridine. Potency, µM (highest dose often 46.1 µM), for inactives: top-dose activity change, negative = inhibition, usual class: inhibitors. 330,000 compounds, 2.3% hits; also: % is scaled to controls: 0 for no effect and ±100 for the full control effect; nearly all actives have a fitted effect of over 55% in size
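Luminescence from the luciferase reporter, measured 30 min after ONE-Glo reagent at room temperature, was the read-out. Beforehand, 2,000 cells per well were exposed for 16 hr at 37 °C to 5-fluorouridine together with compound or vehicle.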
SW480 rerep: induces DNA re-replication in SW480 colon adenocarcinoma cells | SW480 DNA re-replication, Hoechst DNA content imaging, 48 h | AID 624297 | Potency, µM (top dose mostly 46.1 µM), inactives show at the highest dose re-replication activation, actives largely listed as activators | 340,000 compounds, 1.8% hits; also: % of control where 0% means no effect; nearly all actives have a fitted effect of over 55% in size
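Cells (250 per well) received 23 nL compound or DMSO by pin tool and were kept 48 hr at 37 C, 5% CO2. Nuclei were then stained with Hoechst for 40 min and scanned for DNA content.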
Gal4-VP16 FLuc: inhibits Gal4-VP16 luciferase reporter, ROR gamma counter-screen; Drosophila S2 Gal4-VP16 UAS-luciferase, luminescence, 20 h; Potency, µM (highest dose often 53.6 µM), for the others: top-dose activity, negative = inhibition, hits mostly inhibitors; 310,000 compounds, 3.5% hits;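 also: Gal4-VP16 expression switched on by copper sulfate through the metallothionein promoter; % is scaled to controls: 0 for no effect and ±100 for the full control effect; nearly all actives have a fitted effect of over 50% in size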
RORg inh: inhibitors of mouse ROR gamma transcriptional activity. P51450. Drosophila S2 Gal4-RORgamma UAS-luciferase reporter, 20 h. Potency, µM (top dose mostly 53.6 µM), for inactives: at the top dose activity change, negative = inhibition, usual class: inhibitors. 310,000 compounds, 5.4% hits. AID 2551; also: % is scaled to controls: 0 for no effect and ±100 for the full control effect; nearly all actives have a fitted effect of over 60% in size
Target sequence (P51450 whole entry, looked up, the tested form may be a part): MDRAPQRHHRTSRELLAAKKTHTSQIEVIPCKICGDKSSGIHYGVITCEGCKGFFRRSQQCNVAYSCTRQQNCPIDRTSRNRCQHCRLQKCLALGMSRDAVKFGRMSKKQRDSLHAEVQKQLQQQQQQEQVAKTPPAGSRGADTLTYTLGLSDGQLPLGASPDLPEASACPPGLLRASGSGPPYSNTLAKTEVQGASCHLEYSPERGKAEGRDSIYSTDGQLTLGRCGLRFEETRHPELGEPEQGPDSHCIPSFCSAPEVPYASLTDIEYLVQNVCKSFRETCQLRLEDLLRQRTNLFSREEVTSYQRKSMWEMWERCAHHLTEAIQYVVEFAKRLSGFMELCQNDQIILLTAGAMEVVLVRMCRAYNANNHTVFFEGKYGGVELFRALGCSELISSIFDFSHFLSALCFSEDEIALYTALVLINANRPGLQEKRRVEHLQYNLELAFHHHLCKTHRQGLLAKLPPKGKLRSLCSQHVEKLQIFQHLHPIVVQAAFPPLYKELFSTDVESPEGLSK
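Compounds are pin-transferred onto Drosophila Schneider cells expressing a copper-inducible Gal4–ROR gamma transactivation domain fusion. After 1 hr, copper sulfate is added to 700 uM final; luciferase is read 20 hr later.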
MCF10A rereplic: inducers of DNA re-replication in MCF 10A breast cells; MCF 10A DNA re-replication, Hoechst nuclear intensity, 48 h; Potency, µM (highest dose often 46.1 µM), without a hit: top-dose activity, positive = re-replication, actives largely listed as activators; 350,000 compounds, 2.9% hits; AID 624296; also: % of control where 0% means no effect; nearly all actives have a fitted effect of over 50% in size
* marks the source's active call; other numbers are inactive results; ? = inconclusive; / = not tested or not shown; [ ] = another dose, or the depositor's remark. Calls follow the shape of the dose curve; as a rule, active = well fitted curve in the direction sought with a large enough effect; inconclusive = small, poorly fitted or top-dose-only effect, or another doubt; inactive = no such curve, though single readings can be large; an effect the other way counts as inactive or inconclusive. Potency is read from the fitted curve at half-maximal effect.

SMILES	ELG1 DNA repair	SW480 rerep	Gal4-VP16 FLuc	RORg inh	MCF10A rereplic
CCN(CC)CCOc1ccc2c(c1)C(=NO)c1cc(OCCN(CC)CC)ccc1-2	?	-9.2%	-16.7%	-23.2%	-1.5%
Cc1ccccc1NC(=O)C(=O)NC(C)CCc1ccccc1 (centres undefined)	?	-7.3%	-12.1%	-29.1%	15.1%
CCC(C)n1c(/C=C/c2ccccc2)nc2ccccc21 (centres undefined)	0.9%	-4.4%	12.6µM*	10µM*	-10.1%
CN(C)C1=NCCN1CCC1CCCC1	-7.6%	-23.0%	1.3%	-10.6%	2.6%
COc1ccc(N2CC(C)Cn3c2nc2c3c(=O)n(Cc3ccccc3)c(=O)n2C)c(OC)c1 (centres undefined)	18.3µM*	13.9%	-10.6%	?	16.7%
C=C(C)Cn1c(=S)[nH]c2ccccc2c1=O	/	-9.8%	11.2µM*	3.98µM*	-1.1%
COc1ccc(CCN=C(C)C2=C(O)C(c3ccccc3)OC2=O)cc1OC (centres undefined)	-21.7%	-1.6%	-0.9%	12.4%	-0.4%
O=C(N/N=C/c1ccc(Cl)cc1)c1sccc1OCc1ccc(F)cc1	?	9.2µM*	0.9%	?	1.64µM*
Cc1ccc(-c2cc(C(F)(F)F)c(C#N)c(SCC(=O)O)n2)cc1	-4.1%	27.4%	-5.2%	17.4%	11.2%
CCOc1ccc(N(CCCCO)C(=S)NC(=O)c2ccc(C)c(Br)c2)cc1	12.6%	-8.8%	5.62µM*	2.51µM*	18.1%
O=C(CCC(=O)c1ccc(Oc2ccccc2)cc1)Nc1ccc(Cl)cc1Cl	15.8%	5.8µM*	0.0%	-1.5%	?
O=C(CCc1nc(-c2ccc(F)cc2)no1)NCc1ccccc1CN1CCOCC1	-11.7%	-1.5%	/	/	14.5%
CC(=O)c1cccc(NC(=O)c2cccc(NC(=O)c3ccco3)c2)c1	-9.3%	-35.5%	3.5%	12.0%[1.91 µM]	11.8%
COc1ccc(Nc2nc(C)nc3c2nnn3Cc2ccccc2)cc1OC	9.2µM*	-0.6%	-15.0%	-22.8%	12.9%
c1cc2c(cn1)cnc1cscc12	8.2µM*	-699.3%	-2.5%	18.4%	1.2%
COc1ccccc1CNC(=O)CNC(=O)[C@@H]1Cc2ccccc2CN1	-3.5%	-7.6%	?	-13.8%	1.9%
COc1cc(C2Nc3ccccc3C(=O)N2c2ccccc2)c(Br)cc1OCC(=O)O (centres undefined)	9.4%	23.1µM*	-6.3%	24.0%	-6.2%
Cc1cc(C)c(C)c(S(=O)(=O)N2CCN(C(=O)c3ccccc3OCc3c(C)noc3C)CC2)c1C	-25.9%	-16.9%	/	/	17.8%
O=C(CCC(=O)N/N=C/c1c[nH]c2ccccc12)NCc1ccccc1	-3.4%	-699.8%	3.3%	-1.5%	11.3%
COc1cccc(/C=N/n2c(COc3ccccc3)n[nH]c2=S)c1O	23.3%	-22.2%	?	12.6µM*	?
COc1ccc(OC)c(-c2nnc3n2N=C(c2ccc(OC(F)F)c(OCC4CC4)c2)CS3)c1	11.6µM*	?	/	/	?
COC(=O)c1cc(C)[nH]c2c(C)cc3nc4ccccc4c3c12	18.3µM*	?	-6.2%	35.4%	20.6µM*
CC1(C)Cc2nc3oc4c(N(CCO)Cc5ccccc5)ncnc4c3cc2CO1	18.4µM*	-7.9%	2.1%	0.9%	18.9%
Cc1ccc(OCC(=O)N/N=C\c2c(C)[nH]n(-c3ccccc3)c2=O)c([N+](=O)[O-])c1	?	-2.1%	0.562µM*	0.501µM*	6.9%
COc1cccc(NC(=O)c2cc(-c3ccc(C)o3)nc3ccccc23)c1	-6.7%	?	23.9%	-8.0%	14.4%
O=C(CC1OC(=O)c2ccccc21)Nc1cc(Cl)ccc1N1CCCC1 (centres undefined)	-0.7%	-83.1%	/	/	?
COc1ccc(F)c(CN2CCC(n3nccc3NC(=O)CCCc3ccccc3)CC2)c1	-24.6%	-3.8%	12.0%	15.9%	2.4%
[O-]/C(=C(\C(=S)Nc1ccc(Cl)cc1)[n+]1ccccc1)c1ccc(OC(F)F)cc1	?	-20.6%	-2.0%	5.01µM*	?
